Data: PubChem BioAssay (NCI)
This is part of a sample that, as a whole, favours compounds with a hit. Of some 83,000 tested, about 20% had one in any assay.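 Each cell line was grown in a 96-well plate and treated with one concentration of compound for 48 hours. Values below 10 were considered active.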 Calls of active or inactive are those of the source.

The compounds below were run on HCT-15 colon (assay: NCI-60 one-dose screen, 48 h (100 = growth as untreated, 0 = no growth, -100 = all killed)). Conditions: 10 µM unless noted.

**Q.** For S=c1nc(-c2ccccn2)c(-c2ccccn2)n[nH]1, which growth is on record?
**A.** The growth was 100% (inactive).

**Q.** With O=C(O)c1ccc(OCc2ccccc2)cc1 as the compound, how does the growth read?
**A.** The growth was 109% (inactive).

**Q.** How did the growth turn out when CCC(=O)Oc1c(C)cc(O)c2ccccc12 was run?
**A.** The growth was 91.1% (inactive).

**Q.** With Cc1nc(O)cc(=O)[nH]1 as the compound, how does the growth read?
**A.** Its growth is 119% (inactive).

**Q.** Which growth does the source give for CC(=O)NNC(=S)/N=C\C(C(=O)c1ccccc1)=C(/O)c1ccccc1 here?
**A.** Its growth is 98.7% (inactive).

**Q.** OCC(O)COc1ccc(Cl)cc1Cl (centres undefined) was tested. Which growth did it give?
**A.** Its growth is 105% (inactive).

**Q.** How did the growth turn out when ClCc1cccc2c(CCl)cccc12 was run?
**A.** Its growth is 73.8% (inactive).

**Q.** With COc1c(CNC(=O)CCl)cc2[nH]c(C)cc2c1CNC(=O)CCl as the compound, how does the growth read?
**A.** Its growth is 70.5% (inactive).

**Q.** CC(=O)Nc1ccc(/C=C2\SC(=S)N(/C=C(\C(C)=O)C(N)=O)C2=O)cc1 was tested. Which growth did it give?
**A.** The growth was 98.2% (inactive).

**Q.** CC(CO)(CO)C(=O)O was tested. Which growth did it give?
**A.** The growth was 100% (inactive).

**Q.** With COC(=O)c1ccc([N+](=O)[O-])c(C)c1 as the compound, how does the growth read?
**A.** Its growth is 94.9% (inactive).

**Q.** With CC(C)c1ncc([N+](=O)[O-])n1C as the compound, how does the growth read?
**A.** Its growth is 101% (inactive).

**Q.** Which growth does the source give for CC(=O)c1cccc(NS(=O)(=O)c2ccc(C)cc2)c1 here?
**A.** Its growth is 43.2% (inactive).

**Q.** Clc1ccc(-c2noc(/C=C\c3ccccc3)n2)cc1 was tested. Which growth did it give?
**A.** The growth was 95% (inactive).

**Q.** With OC1Cc2ccccc2C1 as the compound, how does the growth read?
**A.** The growth was 93.3% (inactive).

**Q.** Which growth does the source give for CC(=O)Nc1ccc(O)c(C)c1 here?
**A.** The growth was 118% (inactive).

**Q.** For Oc1ccc(N=Cc2ccc(OCc3ccccc3)cc2)cc1, which growth is on record?
**A.** The growth was 96.6% (inactive).

**Q.** For CCCCNC(=O)c1ccc(OCC)cc1, which growth is on record?
**A.** The growth was 105% (inactive).

**Q.** Which growth does the source give for CSc1nc2[nH]ncc2c(=O)[nH]1 here?
**A.** The growth was 99.7% (inactive).

**Q.** Which growth does the source give for Cc1ccc2nc(-c3ccc(N=Cc4ccccc4O)cc3)sc2c1 here?
**A.** The growth was 80.1% (inactive).

**Q.** For O=C(CCCl)OCCOc1ccccc1, which growth is on record?
**A.** The growth was 105% (inactive).

**Q.** How did the growth turn out when CCC1CCC(C)NC1 (centres undefined) was run?
**A.** Its growth is 91.5% (inactive).

**Q.** For COc1cc(C(=O)N2CCN(c3ccccc3)CC2)c2ccccc2n1, which growth is on record?
**A.** The growth was 18.3% (inactive).

**Q.** How did the growth turn out when NNc1ncnc2nc[nH]c12 was run?
**A.** The growth was 44.1% (inactive).

**Q.** FC(F)(F)c1cc(NC2=NCCN=C(Nc3cc(C(F)(F)F)cc(C(F)(F)F)c3)SS2)cc(C(F)(F)F)c1 was tested. Which growth did it give?
**A.** The growth was 37.8% (inactive).

**Q.** With Nc1ncnc(Nc2ccccc2)n1 as the compound, how does the growth read?
**A.** The growth was 103% (inactive).

**Q.** c1ccc2[nH]c(Cc3nc4ccccc4[nH]3)nc2c1 was tested. Which growth did it give?
**A.** The growth was 107% (inactive).

**Q.** Which growth does the source give for CC(C)(N)CO[C@H]1C[C@H]2CC[C@@]1(C)C2(C)C here?
**A.** Its growth is 90.7% (inactive).

**Q.** Which growth does the source give for Nc1ncc([N+](=O)[O-])cn1 here?
**A.** Its growth is 108% (inactive).

**Q.** Which growth does the source give for Cc1cc(CC(=O)NCCO)n(CCO)c(=O)c1 here?
**A.** The growth was 109% (inactive).

**Q.** NNC(=O)N/N=C1\C(=O)N(c2nccs2)C(=O)C(=O)C1c1nc2ccccc2s1 (centres undefined) was tested. Which growth did it give?
**A.** The growth was 116% (inactive).

**Q.** Nc1nc(Cl)cc(Cl)n1 was tested. Which growth did it give?
**A.** Its growth is 102% (inactive).

**Q.** Which growth does the source give for CC(=O)c1cccc(O)c1 here?
**A.** Its growth is 101% (inactive).

**Q.** O=c1n(CC2CO2)c(=O)n(CC2CO2)n1CC1CO1 (centres undefined) was tested. Which growth did it give?
**A.** Its growth is 60.5% (inactive).

**Q.** With O=C(O)c1c[nH]c2ccccc2c1=O as the compound, how does the growth read?
**A.** Its growth is 110% (inactive).

**Q.** With CC1(C)CCC(C)(C)NC(=S)N1 as the compound, how does the growth read?
**A.** Its growth is 98.7% (inactive).

**Q.** How did the growth turn out when NC(=O)OCCO was run?
**A.** Its growth is 108% (inactive).

The compounds below were run on HT29 colon in the same assay as above. Conditions: 10 µM unless noted.

**Q.** Which growth does the source give for S=c1nc(-c2ccccn2)c(-c2ccccn2)n[nH]1 here?
**A.** The growth was 103% (inactive).

**Q.** Which growth does the source give for O=C(O)c1ccc(OCc2ccccc2)cc1 here?
**A.** Its growth is 100% (inactive).

**Q.** CCC(=O)Oc1c(C)cc(O)c2ccccc12 was tested. Which growth did it give?
**A.** Its growth is 106% (inactive).

**Q.** With Cc1nc(O)cc(=O)[nH]1 as the compound, how does the growth read?
**A.** The growth was 108% (inactive).

**Q.** Which growth does the source give for CC(=O)NNC(=S)/N=C\C(C(=O)c1ccccc1)=C(/O)c1ccccc1 here?
**A.** Its growth is 93.8% (inactive).

**Q.** How did the growth turn out when OCC(O)COc1ccc(Cl)cc1Cl (centres undefined) was run?
**A.** The growth was 93.9% (inactive).

**Q.** For ClCc1cccc2c(CCl)cccc12, which growth is on record?
**A.** Its growth is 71.1% (inactive).

**Q.** Which growth does the source give for COc1c(CNC(=O)CCl)cc2[nH]c(C)cc2c1CNC(=O)CCl here?
**A.** The growth was 38.3% (inactive).

**Q.** How did the growth turn out when CC(=O)Nc1ccc(/C=C2\SC(=S)N(/C=C(\C(C)=O)C(N)=O)C2=O)cc1 was run?
**A.** Its growth is 97.4% (inactive).

**Q.** How did the growth turn out when CC(CO)(CO)C(=O)O was run?
**A.** The growth was 102% (inactive).

**Q.** Which growth does the source give for COC(=O)c1ccc([N+](=O)[O-])c(C)c1 here?
**A.** The growth was 121% (inactive).

**Q.** Which growth does the source give for CC(C)c1ncc([N+](=O)[O-])n1C here?
**A.** Its growth is 108% (inactive).

**Q.** CC(=O)c1cccc(NS(=O)(=O)c2ccc(C)cc2)c1 was tested. Which growth did it give?
**A.** Its growth is 30.2% (inactive).

**Q.** Clc1ccc(-c2noc(/C=C\c3ccccc3)n2)cc1 was tested. Which growth did it give?
**A.** Its growth is 102% (inactive).

**Q.** How did the growth turn out when OC1Cc2ccccc2C1 was run?
**A.** Its growth is 100% (inactive).

**Q.** CC(=O)Nc1ccc(O)c(C)c1 was tested. Which growth did it give?
**A.** Its growth is 98.4% (inactive).

**Q.** Oc1ccc(N=Cc2ccc(OCc3ccccc3)cc2)cc1 was tested. Which growth did it give?
**A.** The growth was 109% (inactive).

**Q.** CCCCNC(=O)c1ccc(OCC)cc1 was tested. Which growth did it give?
**A.** The growth was 107% (inactive).

**Q.** How did the growth turn out when CSc1nc2[nH]ncc2c(=O)[nH]1 was run?
**A.** Its growth is 107% (inactive).

**Q.** For Cc1ccc2nc(-c3ccc(N=Cc4ccccc4O)cc3)sc2c1, which growth is on record?
**A.** Its growth is 93.4% (inactive).

**Q.** For O=C(CCCl)OCCOc1ccccc1, which growth is on record?
**A.** The growth was 102% (inactive).

**Q.** With CCC1CCC(C)NC1 (centres undefined) as the compound, how does the growth read?
**A.** The growth was 104% (inactive).

**Q.** How did the growth turn out when COc1cc(C(=O)N2CCN(c3ccccc3)CC2)c2ccccc2n1 was run?
**A.** Its growth is -19% (active).

**Q.** Which growth does the source give for NNc1ncnc2nc[nH]c12 here?
**A.** Its growth is 53.7% (inactive).

**Q.** With FC(F)(F)c1cc(NC2=NCCN=C(Nc3cc(C(F)(F)F)cc(C(F)(F)F)c3)SS2)cc(C(F)(F)F)c1 as the compound, how does the growth read?
**A.** Its growth is 49% (inactive).

**Q.** For Nc1ncnc(Nc2ccccc2)n1, which growth is on record?
**A.** The growth was 108% (inactive).

**Q.** With c1ccc2[nH]c(Cc3nc4ccccc4[nH]3)nc2c1 as the compound, how does the growth read?
**A.** The growth was 112% (inactive).

**Q.** How did the growth turn out when CC(C)(N)CO[C@H]1C[C@H]2CC[C@@]1(C)C2(C)C was run?
**A.** The growth was 101% (inactive).

**Q.** Nc1ncc([N+](=O)[O-])cn1 was tested. Which growth did it give?
**A.** Its growth is 81.2% (inactive).

**Q.** With Cc1cc(CC(=O)NCCO)n(CCO)c(=O)c1 as the compound, how does the growth read?
**A.** Its growth is 98.3% (inactive).

**Q.** Which growth does the source give for NNC(=O)N/N=C1\C(=O)N(c2nccs2)C(=O)C(=O)C1c1nc2ccccc2s1 (centres undefined) here?
**A.** Its growth is 94.1% (inactive).

**Q.** Nc1nc(Cl)cc(Cl)n1 was tested. Which growth did it give?
**A.** The growth was 86.8% (inactive).

**Q.** Which growth does the source give for CC(=O)c1cccc(O)c1 here?
**A.** Its growth is 92.1% (inactive).

**Q.** O=c1n(CC2CO2)c(=O)n(CC2CO2)n1CC1CO1 (centres undefined) was tested. Which growth did it give?
**A.** The growth was 69.5% (inactive).

**Q.** With O=C(O)c1c[nH]c2ccccc2c1=O as the compound, how does the growth read?
**A.** The growth was 97.6% (inactive).

**Q.** How did the growth turn out when CC1(C)CCC(C)(C)NC(=S)N1 was run?
**A.** Its growth is 107% (inactive).

**Q.** NC(=O)OCCO was tested. Which growth did it give?
**A.** The growth was 99% (inactive).
